Test results: PubChem BioAssay (NCI)
This is part of a sample that, as a whole, favours compounds with a hit. Of some 83,000 tested, about 20% had one in any assay.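 Method: cells in 96-well plates; compound added at one concentration; 48 h incubation; percent growth measured; values under 10 scored active.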 Unmarked numbers belong to inactive results. Calls of active or inactive are those of the source.

Experiments:
Test in all cases: NCI-60 one-dose screen, 48 h (100 = growth as untreated, 0 = no growth, -100 = all killed)
SK-MEL-2 melanoma = conditions: 10 µM unless noted
EKVX NSCLC = conditions: 10 µM
SN12C renal = conditions: 10 µM unless noted
UO-31 renal = conditions: 10 µM unless noted
TK-10 renal = conditions: 10 µM unless noted
ACHN renal = conditions: 10 µM unless noted
CAKI-1 renal = conditions: 10 µM unless noted
A498 renal = conditions: 10 µM unless noted
CCRF-CEM leukemia = conditions: 10 µM
MOLT-4 leukemia = conditions: 10 µM unless noted
SR leukemia = conditions: 10 µM unless noted
RPMI-8226 leukemia = conditions: 10 µM unless noted
OVCAR-8 ovarian = conditions: 10 µM unless noted
OVCAR-5 ovarian = conditions: 10 µM unless noted
SK-OV-3 ovarian = conditions: 10 µM unless noted
IGROV1 ovarian = conditions: 10 µM unless noted
OVCAR-3 ovarian = conditions: 10 µM unless noted
NCI/ADR-RES ovarian = conditions: 10 µM unless noted
OVCAR-4 ovarian = conditions: 10 µM unless noted
HS 578T breast = conditions: 10 µM unless noted

Structure (SMILES)	growth (SK-MEL-2 melanoma)	growth (EKVX NSCLC)	growth (SN12C renal)	growth (UO-31 renal)	growth (TK-10 renal)	growth (ACHN renal)	growth (CAKI-1 renal) [%]	growth (A498 renal) [%]	growth (CCRF-CEM leukemia)	growth (MOLT-4 leukemia)	growth (SR leukemia) [%]	growth (RPMI-8226 leukemia)	growth (OVCAR-8 ovarian)	growth (OVCAR-5 ovarian)	growth (SK-OV-3 ovarian) [%]	growth (IGROV1 ovarian)	growth (OVCAR-3 ovarian) [%]	growth (NCI/ADR-RES ovarian)	growth (OVCAR-4 ovarian)	growth (HS 578T breast)
Cc1ccc2c(c1)C(=O)CCS2	119%	100%	101%	83.8%	90.8%	107%	99	82.8	109%	118%	118	100%	100%	97.5%	95	104%	115	111%		
CC(C)OC(=O)[C@H](C)N[P@@](=O)(OC[C@@]1(C)O[C@@H](n2cc(F)c(N)nc2=O)C[C@@H]1O[P@](=O)(N[C@@H](C)C(=O)OC(C)C)Oc1ccccc1)Oc1ccccc1	122%	109%	72.6%	98.6%	101%	92.4%	94.6	45	61.4%	67.5%	124	105%	79.4%	110%		94.4%	102	103%	112%	85.6%
CCS(=O)(=O)OCCO[C@H]1Cc2cc3ccc(=O)oc3cc2OC1(C)C	96.8%	107%	107%	86.9%	102%	107%	95	102	115%	107%	111	113%	101%	107%		109%	108	107%	106%	98%
Cc1nc(N)sc1C(=O)NCCO	12.8%	113%	101%	80.2%	112%	103%	129	119	60.6%	155%	161		102%	107%	113	118%	102	122%	113%	109%
COc1ccc2cnc(N)c(C#Cc3cc(C(=O)Nc4ccc(CN5CCN(C)CC5)c(C(F)(F)F)c4)cnc3C)c2c1	56.8%	71.8%	50%	-71.8% (active)	27.4%	-43.2% (active)	33.9	37.5	18.7%	23.7%		48.1%	75.4%	-39.3% (active)	69.4	28.8%	93	78.1%	58.2%	-16.3% (active)
COC(=O)/C=C/c1cc(O)c2oc(-c3ccc(O)c(O)c3)c(C(=O)OC)c2c1	43%	49.7%	34.4%	22.6%	46.7%	30.2%	19.9	18.2	3.32% (active)	19.2%	22	-16.8% (active)	18.5%	43.6%		32.4%	11.7	-3.33% (active)	42.8%	18.3%
COc1cc(N2C(=O)C=CC2=O)ccc1N1C(=O)C=CC1=O	113%	94.2%	105%	87.1%	86.4%	96.6%	93.7	74.9	18.9%	100%		103%	110%	103%	110	115%	104	106%	102%	102%
CC1C(=O)CCCC1=O	99%	110%	95.6%	86.7%	102%	104%	100	138	92.1%	95.1%	97.6	101%	107%	104%	108	102%	118	113%		
CCOC(=O)CSSCC(=O)OCC	111%	105%	103%	100%	103%	103%	97.5	118	95.9%	90.3%	88.7	98.6%	101%	108%	102	110%	110	110%		
COc1ccc2c(N)ncc(C#Cc3cc(C(=O)Nc4ccc(CN5CCN(C)CC5)c(C(F)(F)F)c4)cnc3C)c2c1	-15.4% (active)	-1.21% (active)	-45.4% (active)	-45.1% (active)	-60.2% (active)	-78.5% (active)	39.9	15.4	-25.4% (active)	-36.6% (active)		-45.1% (active)	-34.7% (active)	-21.6% (active)	24.5	-71.6% (active)	11.7	16%	0.668% (active)	30%
